LRH-1 inv ag: suppresses constitutive activity of human LRH-1. O00482. HEK293T StAR-luciferase reporter, LRH-1 transfected, 24 h. inhibition, % at 3.6 µM. 0.13% of 360,000 active. AID 602396;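 active = inhibition above the mean inhibition of all tested compounds plus 3 SD, cut at about 73% in these data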;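 note: 0% = DMSO wells and 100% = reporter-only cells lacking LRH-1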
NCOA1 inh: inhibitors of human steroid receptor coactivator 1 (SRC1) | Q15788 | HEK293 GAL4-SRC1 luciferase reporter, luminescence | inhibition, % at 3.6 µM | 0.12% of 360,000 active;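 active = inhibition above the campaign mean plus 3 SD, with each screening campaign given its own cutoff, cut at about 60% in these data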;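 note: 0% = DMSO treated cells and 100% = gossypol at 36 µM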
NCOA2 inhibitor: inhibits human steroid receptor coactivator 2 | Q15596 | HEK293 GAL4-SRC2 luciferase reporter, luminescence | inhibition, % at 9 µM | 0.17% of 370,000 active;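 active = inhibition above the mean inhibition of all tested compounds plus 3 SD, set per campaign, cut at about 52% in these data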;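 note: 0% = DMSO treated cells and 100% = cells given Gossypol at 36 µM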
Efflux pump mplx: antifungal efflux pump inhibition, Nile Red retention; S. cerevisiae Candida pump triplex; inhibition, % at 10 µM; 0.44% of 330,000 active; AID 485275;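 active = plate passing quality check with inhibition over a set limit, or well fluorescence over plate mean plus 4 SD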;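 note: Nile Red retained in pooled yeast measured as flow cytometry median fluorescence; 0% = buffer negative control and 100% = Enniatin B positive control; higher means more Nile Red kept so more efflux inhibition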
NR2F2 inh: inhibitors of human COUP-TFII (NR2F2) | HEK293T NGFI-A luciferase reporter, luminescence | 0.7% of 370,000 active | P24468 | inhibition, % at 8.6 µM | AID 686940;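 active = inhibition above a per-plate cutoff, mean inhibition of test wells between control levels plus 3 SD, cut at about 38% in these data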;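 note: cells cotransfected with COUP-TFII expression vector driving the NGFI-A reporter; 0% = median of COUP-TF2 test wells and 100% = reporter-only cells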
Target sequence (P24468 whole entry, looked up): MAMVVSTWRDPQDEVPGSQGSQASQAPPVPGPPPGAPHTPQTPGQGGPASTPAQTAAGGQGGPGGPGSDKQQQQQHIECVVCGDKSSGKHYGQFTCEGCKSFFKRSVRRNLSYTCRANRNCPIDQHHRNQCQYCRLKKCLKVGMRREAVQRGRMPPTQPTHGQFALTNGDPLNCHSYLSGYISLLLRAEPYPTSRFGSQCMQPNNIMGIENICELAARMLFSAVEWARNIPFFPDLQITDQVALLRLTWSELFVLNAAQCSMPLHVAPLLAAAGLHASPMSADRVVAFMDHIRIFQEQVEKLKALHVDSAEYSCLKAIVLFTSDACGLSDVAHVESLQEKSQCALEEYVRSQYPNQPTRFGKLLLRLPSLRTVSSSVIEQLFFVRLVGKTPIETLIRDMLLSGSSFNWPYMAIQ
SRC3 inh: human NCOA3 inhibition; HEK293 GAL4-SRC3 luciferase reporter, luminescence; Q9Y6Q9; 0.17% of 360,000 active; inhibition, % at 3.6 µM;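 active = inhibition above a per-campaign cutoff, the mean of all compounds plus 3 SD, cut at about 60% in these data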;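 note: 0% = DMSO-treated cells and 100% = gossypol-treated cells at 36 µM; higher means less SRC3-driven luciferase light from the GAL4 reporter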
Yeast cmpd fluor: compound fluorescence in yeast efflux pump counter-screen; fluorescence ratio to DMSO, % at 10 µM; AID 588517; 4% of 1,700 active; S. cerevisiae AD/pABC3, flow cytometry; shares compounds with Efflux pump mplx;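 active = fluorescence ratio to DMSO above its plate's cutoff, the plate mean ratio plus 5 SD, cut at about 210% in these data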;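 note: unstained yeast with no Nile Red so the signal is compound autofluorescence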
Mdr1 pump inh: Candida Mdr1 efflux pump inhibition; shares compounds with Efflux pump mplx; S. cerevisiae AD/CaMDR1, Nile Red efflux, flow cytometry; inhibition, % at 10 µM; 1% of 1,700 active; AID 588518; in the data active = inhibition above about 26%;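 note: 0% = DMSO vehicle and 100% = reference inhibitor; higher means more Nile Red retained so more efflux inhibition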
CaCdr2 efflux inh: inhibitors of Candida albicans Cdr2 efflux pump; shares compounds with Efflux pump mplx; S. cerevisiae AD/CaCDR2, Nile Red retention, flow cytometry; Nile Red retention ratio vs DMSO, % at 10 µM; 4% of 1,700 active; AID 588520; in the data active = Nile Red retention ratio vs DMSO above about 190%;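 note: higher ratio means more blocking of Cdr2 efflux of the dye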
CaCdr1 efflux inh: blocks the Candida albicans Cdr1 efflux pump in yeast; S. cerevisiae AD/CaCDR1, Nile Red efflux, flow cytometry; AID 588522; inhibition, % at 10 µM; 1% of 1,700 active; shares compounds with Efflux pump mplx;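 active = inhibition above the screen-wide mean plus twice its standard deviation, cut at about 32% in these data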
Starred values were filed as active, the others as inactive; / = not tested or not shown. Hits are enriched below; roughly 1.2% of the tested compounds scored in any of these assays.

SMILES | LRH-1 inv ag | NCOA1 inh | NCOA2 inhibitor | Efflux pump mplx | NR2F2 inh | SRC3 inh | Yeast cmpd fluor | Mdr1 pump inh | CaCdr2 efflux inh | CaCdr1 efflux inh
Cc1ccc(C(=O)OCC(=O)NCC2COc3ccccc3O2)cc1 (centres undefined) | 18 | -1 | -18 | 0.9* | -3 | 13 | 119 | 1 | 114 | 0
COc1cccc(-c2sc3ccc(OC)cc3c2-c2ccc(OCCN3CCOCC3)cc2)c1 | 2 | 6 | 14 | 70* | 6 | 4 | 91 | 13 | 102 | 67*
COc1ccc(OCCOC(=O)CN2C(=O)NC3(CCCC3)C2=O)cc1 | 11 | 2 | 0 | 0 | 8 | -27 | / | / | / | /
COc1ccc(-c2nc(C(N)=O)c3[nH]c(=O)n(-c4ccccc4OC)c3n2)c(OC)c1 | 11 | -22 | -13 | 0 | -7 | 3 | 99 | 0 | 92 | 0
CCOC(=O)C1=C(CS(=O)(=O)c2ccccc2)NC(=O)NC1c1ccccc1 (centres undefined) | -11 | -2 | 4 | 0.5* | -11 | -9 | 90 | 0 | 96 | 0
O=C(Cn1nnc(-c2ccc(OCc3ccccc3F)cc2)n1)N1CCOCC1 | -58 | -71 | -31 | 0 | -10 | -59 | / | / | / | /
CN1CCN(c2ccccc2NC(=O)COc2ccccc2)CC1 | 1 | 0 | -2 | 0 | 2 | 14 | / | / | / | /
Cc1sc2ncnc(N3CCC(C(=O)Nc4nnc(CC(C)C)s4)CC3)c2c1C | 1 | -37 | -18 | 0 | -26 | -6 | / | / | / | /
OC(COCC1COc2ccccc2O1)CN1CCN(c2ccccc2)CC1 (centres undefined) | 12 | -1 | 1 | 1.0* | -5 | -30 | 101 | 0 | 97 | 0
CCc1nc(SCC(=O)NCC2CCCO2)c2c(=O)n(C)c(=O)n(C)c2n1 (centres undefined) | 5 | -5 | -3 | 0 | 0 | 26 | / | / | / | /
CCN1CCN(C(=O)c2cc3c(s2)-c2ccccc2S(=O)(=O)C3)CC1 | 9 | -18 | -26 | 1 | -4 | -15 | / | / | / | /
CN(C)C(=O)c1cccc(-c2ccc3nncn3c2)c1 | 18 | 8 | -16 | / | -6 | 1 | / | / | / | /
Cc1ccc(-n2nc3c(=O)n(CC(=O)NCCc4ccccc4C)nc(C)c3c2C)cc1 | 10 | -18 | 3 | 4.2* | 15 | 18 | 106 | 0 | 102 | 0
COc1ccc(-n2c(-c3ccccc3)c[n+]3c2CCC3)cc1 | 18 | 22 | 34 | 0 | 20 | 26 | / | / | / | /
COc1ccccc1-c1nc(C#N)c(N2CCN(C(c3ccccc3)c3ccccc3)CC2)o1 | -9 | 2 | 1 | 0.5* | 0 | 7 | 100 | 0 | 116 | 0
O=c1[nH]c(C2CCN(S(=O)(=O)c3ccc4c(c3)OCCO4)CC2)nc2c1nnn2Cc1ccccc1F | 14 | -26 | 3 | 1.0* | 15 | 3 | 110 | 0 | 121 | 0
COc1ccccc1COc1ccc2c(C)c(CCC(=O)O)c(=O)oc2c1C | 0 | -12 | -2 | 0 | 7 | 6 | / | / | / | /
O=C(NC(=S)N1CCN(Cc2ccc3c(c2)OCO3)CC1)c1ccc(Cl)cc1 | 8 | -6 | -59 | 28* | 0 | -2 | 103 | 0 | 110 | 0
COc1ccc(Nc2ccncc2[N+](=O)[O-])cc1 | 45 | 20 | 29 | 0 | 17 | 34 | / | / | / | /
CCc1nc2ccc(C(=O)Nc3cc(-c4ccccc4)ccc3OC)cn2c1N(C)Cc1ccc(OC)cc1 | -11 | -1 | -8 | / | 8 | -28 | / | / | / | /
COc1ccc([C@@H]2Sc3ccccc3N(CCN(C)C)C(=O)[C@@H]2OC(C)=O)cc1 | 1 | -2 | 17 | 0 | -21 | -9 | 114 | 0 | 114 | 0
Cc1ccc(NC(=O)COc2cccc(C)c2C)cc1S(=O)(=O)N1CCCCCC1 | 7 | 11 | 2 | 0 | 15 | 11 | / | / | / | /
O=C(CN1CCC(Cc2ccccc2)CC1)NCCc1ccc(F)cc1 | 1 | 7 | -12 | 0 | -1 | -5 | / | / | / | /
